Assay results reported in the supplement of paper PMC8728848.
Shown is part of a subset that was picked to be rich in the strongest signals.

How the values were obtained:
Assay in all cases: glycan array binding signal (z-score within array); higher = stronger binding
Details in all cases: glycan notation: IUPAC condensed, linker removed
[1] = target: Gal(b1-4)GlcNAc(b1-3)Gal(b1-4)GlcNAc(b1-3)Gal(b1-4)GlcNAc(b1-2)Man(a1-3)[Gal(b1-4)GlcNAc(b1-3)Gal(b1-4)GlcNAc(b1-3)Gal(b1-4)GlcNAc(b1-2)Man(a1-6)]Man(b1-4)GlcNAc(b1-4)[Fuc(a1-6)]GlcNAc
Summary of the method: (§1)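 From the Consortium for Functional Glycomics database, 3228 arrays were curated, keeping only those whose protein sequence was available. Binding is given as a within-array Z-score averaged across arrays sharing a protein sequence and across linkers. Negative Z-scores can be read as non-binding.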

[2] = target: Gal(b1-4)GlcNAc(b1-3)[Gal(b1-4)GlcNAc(b1-6)]Gal(b1-4)GlcNAc
Summary of the method: as §1

Gal3S6S(b1-4)GlcNAc = target: Gal3S6S(b1-4)GlcNAc
Summary of the method: as §1

[3] = target: GalNAc(a1-3)GalNAc(b1-3)Gal(a1-4)Gal(b1-4)Glc
Summary of the method: as §1

[4] = target: GalNAc(b1-4)GlcNAc(b1-2)Man(a1-3)[GalNAc(b1-4)GlcNAc(b1-2)Man(a1-6)]Man(b1-4)GlcNAc(b1-4)GlcNAc
Summary of the method: as §1

[5] = target: GalNAc(b1-4)GlcNAc(b1-3)GalNAc(b1-4)GlcNAc
Summary of the method: as §1

GalNAc(b1-4)GlcNAc6S = target: GalNAc(b1-4)GlcNAc6S
Summary of the method: as §1

GalNAc3S(b1-4)GlcNAc = target: GalNAc3S(b1-4)GlcNAc
Summary of the method: as §1

GlcA(b1-3)GlcNAc = target: GlcA(b1-3)GlcNAc
Summary of the method: as §1

[6] = target: GlcNAc(a1-3)Gal(b1-4)GlcNAc
Summary of the method: as §1

[7] = target: GlcNAc(b1-2)Gal(b1-3)GalNAc
Summary of the method: as §1

[8] = target: GlcNAc(b1-2)Man(a1-3)[GlcNAc(b1-4)][GlcNAc(b1-2)Man(a1-6)]Man(b1-4)GlcNAc(b1-4)[Fuc(a1-6)]GlcNAc
Summary of the method: as §1

[9] = target: GlcNAc(b1-3)Gal(b1-4)GlcNAc(b1-3)Gal(b1-4)GlcNAc
Summary of the method: as §1

[10] = target: GlcNAc(b1-3)Gal(b1-4)GlcNAc(b1-3)Gal(b1-4)GlcNAc(b1-2)Man(a1-3)[GlcNAc(b1-3)Gal(b1-4)GlcNAc(b1-3)Gal(b1-4)GlcNAc(b1-2)Man(a1-6)]Man(b1-4)GlcNAc(b1-4)GlcNAc
Summary of the method: as §1

[11] = target: GlcNAc(b1-3)Gal(b1-4)GlcNAc(b1-3)Gal(b1-4)GlcNAc(b1-2)[GlcNAc(b1-3)Gal(b1-4)GlcNAc(b1-3)Gal(b1-4)GlcNAc(b1-6)]Man(a1-6)[GlcNAc(b1-3)Gal(b1-4)GlcNAc(b1-3)Gal(b1-4)GlcNAc(b1-2)Man(a1-3)]Man(b1-4)GlcNAc(b1-4)[Fuc(a1-6)]GlcNAc
Summary of the method: as §1

[12] = target: GlcNAc(b1-3)Gal(b1-4)GlcNAc(b1-3)Gal(b1-4)GlcNAc(b1-3)Gal(b1-4)GlcNAc(b1-2)[GlcNAc(b1-3)Gal(b1-4)GlcNAc(b1-3)Gal(b1-4)GlcNAc(b1-3)Gal(b1-4)GlcNAc(b1-6)]Man(a1-6)[GlcNAc(b1-3)Gal(b1-4)GlcNAc(b1-3)Gal(b1-4)GlcNAc(b1-3)Gal(b1-4)GlcNAc(b1-2)Man(a1-3)]Man(b1-4)GlcNAc(b1-4)[Fuc(a1-6)]GlcNAc
Summary of the method: as §1

[13] = target: Neu5Ac(a2-3)Gal(b1-3)GalNAc(b1-3)Gal(a1-4)Gal(b1-4)Glc
Summary of the method: as §1

[14] = target: Neu5Ac(a2-3)Gal(b1-4)GlcNAc(b1-2)[Neu5Ac(a2-3)Gal(b1-4)GlcNAc(b1-6)]Man(a1-6)[Neu5Ac(a2-3)Gal(b1-4)GlcNAc(b1-2)Man(a1-3)][GlcNAc(b1-4)]Man(b1-4)GlcNAc(b1-4)GlcNAc
Summary of the method: as §1

[15] = target: Neu5Ac(a2-3)Gal(b1-4)GlcNAc(b1-3)Gal(b1-3)GlcNAc
Summary of the method: as §1

[16] = target: Neu5Ac(a2-3)Gal(b1-4)[Fuc(a1-3)]GlcNAc
Summary of the method: as §1

[17] = target: Neu5Ac(a2-3)Gal(b1-4)[Fuc(a1-3)]GlcNAc(b1-3)GalNAc
Summary of the method: as §1

[18] = target: Neu5Ac(a2-6)Gal(b1-4)GlcNAc(b1-2)Man(a1-3)Man(b1-4)GlcNAc(b1-4)GlcNAc
Summary of the method: as §1

[19] = target: Neu5Ac(a2-6)Gal(b1-4)GlcNAc(b1-2)Man(a1-3)[GlcNAc(b1-4)][Neu5Ac(a2-6)Gal(b1-4)GlcNAc(b1-2)Man(a1-6)]Man(b1-4)GlcNAc(b1-4)GlcNAc
Summary of the method: as §1

[20] = target: Neu5Ac(a2-6)Gal(b1-4)GlcNAc(b1-2)Man(a1-3)[Neu5Ac(a2-6)Gal(b1-4)GlcNAc(b1-2)Man(a1-6)]Man(b1-4)GlcNAc(b1-4)GlcNAc
Summary of the method: as §1

[21] = target: Neu5Ac(a2-6)Gal(b1-4)GlcNAc(b1-2)Man(a1-3)[Neu5Ac(a2-6)Gal(b1-4)GlcNAc(b1-2)Man(a1-6)]Man(b1-4)GlcNAc(b1-4)[Fuc(a1-6)]GlcNAc
Summary of the method: as §1

[22] = target: Neu5Ac(b2-6)Gal(b1-4)GlcNAc
Summary of the method: as §1

[23] = target: Neu5Gc(a2-6)Gal(b1-4)GlcNAc
Summary of the method: as §1

[24] = target: Neu5Gc(a2-8)Neu5Gc(a2-3)Gal(b1-4)GlcNAc
Summary of the method: as §1

B1: SUN4 (Saccharomyces cerevisiae), P53616 (protein)
chain: MGSSHHHHHHSSGLVPRGSHNGSIYGDLADFSGPYEKFEDGTIPCGQFPSGQGVIPISWLDEGGWSGVENTDTSTGGSCKEGSYCSYACQPGMSKTQWPSDQPSDGRSIGGLLCKDGYLYRSNTDTDYLCEWGVDAAYVVSELSNDVAICRTDYPGTENMVIPTYVQAGDSLPLTVVDQDTYYTWQGLKTSAQYYVNNAGISVEDACVWGSSSSGVGNWAPLNFGAGSSDGVAYLSLIPNPNNGNALNFNVKIVAADDSSTVNGECIYENGSFSGGSDGCTVSVTAGKAKFVLYN
- glycan array binding signal (z-score) [1]: 2.9
- glycan array binding signal (z-score) [2]: -1.28
- glycan array binding signal (z-score) (Gal3S6S(b1-4)GlcNAc): 2.2
- glycan array binding signal (z-score) [3]: -0.199
- glycan array binding signal (z-score) [4]: 4.51
- glycan array binding signal (z-score) [5]: -0.309
- glycan array binding signal (z-score) (GalNAc(b1-4)GlcNAc6S): 0.149
- glycan array binding signal (z-score) (GalNAc3S(b1-4)GlcNAc): 1.87
- glycan array binding signal (z-score) (GlcA(b1-3)GlcNAc): -0.127
- glycan array binding signal (z-score) [6]: 0.414
- glycan array binding signal (z-score) [7]: 0.963
- glycan array binding signal (z-score) [8]: -0.555
- glycan array binding signal (z-score) [9]: 0.244
- glycan array binding signal (z-score) [10]: 0.121
- glycan array binding signal (z-score) [11]: 1.97
- glycan array binding signal (z-score) [12]: 1.86
- glycan array binding signal (z-score) [13]: 0.263
- glycan array binding signal (z-score) [14]: -0.391
- glycan array binding signal (z-score) [15]: -0.71
- glycan array binding signal (z-score) [16]: -0.661
- glycan array binding signal (z-score) [17]: 1.91
- glycan array binding signal (z-score) [18]: -0.036
- glycan array binding signal (z-score) [19]: 0.646
- glycan array binding signal (z-score) [20]: 0.023
- glycan array binding signal (z-score) [21]: 0.827
- glycan array binding signal (z-score) [22]: -0.182
- glycan array binding signal (z-score) [23]: -0.424
- glycan array binding signal (z-score) [24]: -0.415
